Results taken from PubChem BioAssay (NCI).
The panel holds about 83,000 compounds, 20% with a hit somewhere; the sample as a whole holds those more often.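 Method: cells in 96-well plates; compound added at one concentration; 48 h incubation; percent growth measured; values under 10 scored active.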 Values without a mark were called inactive. Activity calls are given as the source filed them.

Experiments:
Assay in all cases: NCI-60 one-dose screen, 48 h (100 = growth as untreated, 0 = no growth, -100 = all killed)
Settings in all cases: 10 µM unless noted
T-47D breast = system: T-47D breast
BT-549 breast = system: BT-549 breast
MDA-MB-435 melanoma = system: MDA-MB-435 melanoma
SW-620 colon = system: SW-620 colon
MCF7 breast = system: MCF7 breast
HCT-116 colon = system: HCT-116 colon
HCC-2998 colon = system: HCC-2998 colon
KM12 colon = system: KM12 colon

Row | Structure (SMILES) | growth (T-47D breast) | growth (BT-549 breast) | growth (MDA-MB-435 melanoma) | growth (SW-620 colon) | growth (MCF7 breast) | growth (HCT-116 colon) | growth (HCC-2998 colon) | growth (KM12 colon)
1 | O=C1NC(=O)/C(=C/c2ccc(OCc3cc4ccccc4nc3Cl)cc2)S1 | 87.8% | 123% | 98.3% | 104% | 91.6% | 98.1% | 105% | 100%
2 | COc1ccc(-c2no[n+]([O-])c2Nc2ccccc2Br)cc1 | 80% | 113% | 107% | 101% | 84.9% | 93.7% | 111% | 101%
3 | Cc1occc1-c1nc2s/c(=C\c3cn(-c4ccccc4)nc3-c3ccccc3)c(=O)n2n1 | 95.2% | 97.7% | 98.9% | 97.5% | 91.9% | 98.7% | 101% | 102%
4 | Cc1ccc(NC(=O)c2ccc(CN3CCN(C)CC3)c(C(F)(F)F)c2)cc1Oc1ccc(-c2[nH]nc3ncnc(N)c23)cc1 | 101% | 105% | 71.5% | 24.3% | 54% | 8.72% (active) | 111% | 17.7%
5 | O=C(Nc1ccccc1)Nc1nc2ccc([N+](=O)[O-])cc2s1 | -14.3% (active) | -11.8% (active) | 2.4% (active) | 11.5% | 2.9% (active) | 4.52% (active) | 10.8% | 3.66% (active)
6 | CNC(=O)c1c(NC(=O)c2ccc(F)cc2F)sc2c1CCC(=O)C2 | -14.2% (active) | 6.83% (active) | 12.2% | 5.05% (active) | 7.35% (active) | 7% (active) | 13.5% | 9.65% (active)
7 | C#CCOc1ccccc1C(Nc1ccccc1)c1nnnn1C1CCCCC1 (configuration not stated) | 93% | 109% | 101% | 104% | 94.3% | 84.3% | 106% | 94.6%
8 | CCOC(=O)c1c(NC(=O)c2ccc(C(C)(C)C)cc2)sc2cc(OCCN3CCCCC3)ccc12 | 96.9% | 93% | 91.8% | 22.2% | 34.8% | 21.7% | 87% | 51.1%
9 | O=S(=O)(NC1CC2CCC1C2)c1ccc2c(c1)C(=NO)c1cc(S(=O)(=O)NC3CC4CCC3C4)ccc1-2 (configuration not stated) | -0.508% (active) | 31.7% | 27.1% | -63.4% (active) | 25.3% | 20.3% | 38.9% | 45.9%
10 | O=C1Nc2ccc(Br)cc2/C1=N\c1nnc(-c2ccc(Cl)cc2)o1 | 76.7% | 63.1% | -20.7% (active) | 16.5% | 34.9% | 49.2% | 96.2% | 70%
11 | Cn1nc(Nc2ccccc2)c(C(=O)NN)c1N | 95.4% | 129% | 105% | 99.8% | 89.7% | 113% | 107% | 99.4%
12 | O=C(NCCNc1cc(-c2cn(-c3ccccc3)nc2-c2cccc(O)c2)ccn1)Nc1ccc(Cl)c(C(F)(F)F)c1 | 67.3% | 98% | 52.8% | 46.8% | 10.4% | 50.6% | -77.7% (active) | 37.9%
13 | CN1C(=O)N(C)C2Nn3c(s/c(=C\c4ccccn4)c3=O)=NC21 (configuration not stated) | 102% | 103% | 99.2% | 105% | 89.3% | 100% | 109% | 106%
14 | C[C@@H]1C[C@H]2C(=O)OCC(NC(=O)[C@H](Cc3cc(F)cc(F)c3)NC(=O)Nc3ccc(Cl)cc3F)C(=O)N3CCC[C@H]3C(=O)N3CCCC[C@H]3C(=O)N[C@@H](C)C(=O)N2C1 (some centres not stated) | 28.8% | 21.4% | 19.9% | 37.7% | 12.6% | -6.65% (active) | 15.8% | 36.1%
15 | Nc1nc(N)c2c(n1)NC(c1ccc(Cl)cc1)CC(c1ccc(Nc3nc(NCCO)nc(Nc4ccc(Cl)cc4)n3)cc1)=N2 (configuration not stated) | 51.9% | 58.3% | 5.23% (active) | -36.2% (active) | -75.1% (active) | -84.8% (active) | 18.6% | 11.5%
16 | Cc1cnc2nc(NN)[nH]n12 | 98.4% | 111% | 99.7% | 103% | 92.6% | 98.9% | 108% | 100%
17 | CCOC(=O)Nc1cccc(-n2cnc3cc(-c4ccc(O)cc4)ccc32)c1 | 12.8% | 39.3% | -16% (active) | 25.5% | 18.2% | 10.3% | 30.2% | 3.22% (active)
18 | O=C(Nc1cc(Cl)cc(Cl)c1)Nc1ccc2oc(=O)ccc2c1 | 3.54% (active) | 29% | 13.9% | 17.3% | 5.48% (active) | 1.36% (active) | 27.3% | 11.5%
19 | Oc1ccc(CSc2nnc(-c3ccncc3)n2-c2ccccc2)c2cccnc12 | 14.5% | 41.9% | 20% | 16.5% | 2.74% (active) | 22.5% | 35.9% | 16.9%
20 | CCN1CCN(Cc2ccc(C(=O)Nc3nc4ccc(Oc5ccnc(C(=O)NC)c5)cc4s3)cc2C(F)(F)F)CC1 | 18.7% | 45.3% | 46% | -17.2% (active) | 16.3% | 18% | 62.8% | 48.4%
21 | CCCCCCCCCC[C@@H](C)[C@@H]1CC(=O)N[C@H]([C@@H](C)O)C(=O)N[C@@H](C)C(=O)N[C@H](C)C(=O)N[C@@H](CCC(N)=O)C(=O)N[C@H](Cc2ccc(O)cc2)C(=O)N[C@@H](C(C)CC)C(=O)O1 (some centres not stated) | 28% | 72.1% | 75.3% | 81.9% | 38.9% | 64.6% | 68.3% | 81.4%
22 | COc1ccc(CN2C(=O)/C(=C/c3nc(CO)cs3)SC2=S)cc1 | 53% | 99.9% | 89.7% | 77.8% | 12% | 75% | 109% | 9.43% (active)
23 | CCc1ccc(NC(=O)N[C@@H](Cc2cccc(C)c2)C(=O)N[C@@H]2C(=O)N3CCC[C@H]3C(=O)N3CCCC[C@H]3C(=O)N[C@@H](CO)C(=O)N3C[C@H](C)C[C@H]3C(=O)O[C@H]2C)c(F)c1 | 27.4% | 24.9% | 16.8% | 34.7% | 17.6% | 11.8% | 23.9% | 37.6%
24 | CN1CCN(Cc2ccc(NC(=O)c3cncc(C#Cc4cnc5ccc(NC6CCOCC6)nn45)c3)cc2C(F)(F)F)CC1 | -66.2% (active) | -94.4% (active) | -70.2% (active) | -42.1% (active) | -60.3% (active) | -79% (active) | -19.8% (active) | -42.1% (active)
25 | CN1CCN(Cc2ccc(NC(=O)c3cncc(C#Cc4[nH]nc5ncncc45)c3)cc2C(F)(F)F)CC1 | 39.2% | 118% | 38.9% | 31.6% | 46% | 17.7% | 44.3% | 10.5%
26 | CCCC(=O)NC(c1cccnc1)c1cc(Cl)c2cccnc2c1O (configuration not stated) | 27.7% | 68.8% | 38.1% | 26% | 12.5% | 29.1% | 51.2% | 30.7%
27 | COc1ccc(-c2nc3cc(Cl)c(Cl)cc3n2CC(=O)N=Nc2c(O)[nH]c3ccccc23)cc1 | 57.8% | 78.3% | 68.8% | 62.4% | 45.7% | 22.6% | 66% | 68.2%
28 | O=C1[C@@H]2Cc3c([nH]c4ccccc34)[C@H](c3c(Cl)cccc3Cl)N2C(=O)CN1C1CCN(Cc2c(F)cccc2F)CC1 | 94.9% | 80.4% | 85.1% | 72.1% | 40.4% | 15.7% | 63.8% | 74.5%
29 | C#CCOc1ccc(C(Nc2cc(Cl)ccc2Cl)c2nnnn2C2CCCCC2)cc1 (configuration not stated) | 67.5% | 93.6% | 102% | 91.8% | 73.4% | 56.3% | 90.1% | 92%
